Experimental data: PubChem BioAssay AID504427 (National Center for Advancing Translational Sciences (NCATS), 2011)
This is one part of the list. The source made the active and inactive calls.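 Rule for the calls: active = compound that inhibits Clk2 kinase in the dose series, with an IC50 potency reported; inactive = no inhibition seen.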

target: Dual specificity protein kinase CLK2 (Homo sapiens) (UniProt P49760); assay: Kinase Inhibition Study on Inhibitors of CDC-like Kinase 2 (Reaction Biology data); details: Reaction Biology kinase assay, 10 uM ATP
Sequence (P49760 whole entry, looked up, canonical isoform): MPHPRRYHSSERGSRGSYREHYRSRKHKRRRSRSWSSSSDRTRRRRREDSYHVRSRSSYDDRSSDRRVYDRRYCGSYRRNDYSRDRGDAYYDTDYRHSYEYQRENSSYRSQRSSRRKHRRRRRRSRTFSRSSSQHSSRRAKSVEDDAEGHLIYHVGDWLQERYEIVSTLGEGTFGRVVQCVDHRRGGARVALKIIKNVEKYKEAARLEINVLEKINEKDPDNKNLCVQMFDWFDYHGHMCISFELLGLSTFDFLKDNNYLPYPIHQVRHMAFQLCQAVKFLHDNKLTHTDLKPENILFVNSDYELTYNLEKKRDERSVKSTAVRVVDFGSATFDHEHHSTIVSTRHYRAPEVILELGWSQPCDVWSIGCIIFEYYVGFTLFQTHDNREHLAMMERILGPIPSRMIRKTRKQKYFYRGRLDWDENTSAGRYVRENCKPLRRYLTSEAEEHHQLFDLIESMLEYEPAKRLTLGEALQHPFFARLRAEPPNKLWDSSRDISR
From the text: NIH Molecular Libraries Probe Production Centers Network [MLPCN] NIH Chemical Genomics Center [NCGC] MLPCN Grant: 1R03MH084827-01 Assay Submitter (PI): Tom Misteli NCGC Assay Overview: Alternative splicing of pre-mRNAs plays a major role in the regulation of eukaryotic gene expression. Alternative splicing is now thought to be one of the primary reasons for the complexity of higher organisms leading to an average of three protein isoforms per gene. Aberrant splicing can lead to a number of diseases and is known to play a role in rare genetic diseases such as progeria syndrome. Hutchinson-Gilford Progeria Syndrome (HGPS) is a pediatric premature aging disease caused by a spontaneous mutation in the lamin A/C (LMNA) gene due to a single point mutation in the lamin A gene effecting 1 in 4 million people. To identify both specific splicing modulators of the lamin A gene as well as general splicing modulators, a cell-based HTS assay was developed using a minigene reporter system (AIDs, 1459 & 1487). […] This AID summarizes the characterization of lead compounds in Clk2.
All kinase reactions were performed using 10 uM ATP in the assay. 100% activity was taken from kinase reactions with DMSO alone (the vehicle used for compound stock solutions).

Row | Structure (SMILES) | Potency
1 | CC(Nc1ncnc2ccc(-c3ccc4c(c3)OCO4)cc12)c1ccco1 (centres undefined) | 8.37 µM (active)
2 | CN(Cc1cncn1C)c1ncnc2ccc(-c3ccc4c(c3)OCO4)cc12 | 15 µM (active)
3 | c1coc(CCNc2ncnc3ccc(-c4ccc5c(c4)OCO5)cc23)c1 | 0.801 µM (active)
4 | c1nc(N2CCOCC2)c2cc(-c3ccc4c(c3)OCO4)ccc2n1 | 1.67 µM (active)
